Measured values from PubChem BioAssay AID2419 (Southern Research Specialized Biocontainment Screening …, 2010).
Results with a measured potency or affinity are listed apart. Values without a mark were called inactive. No rule for the calls is given here.

Assay: antiviral activity against WNV, CPE read-out – cell-based (AID 2419)
Details: West Nile virus-infected cells, stronger effect = higher value; at 200 µM unless noted

Compound	max CPE inhibition
O=C(CSc1nc2ccc(F)cc2c(=O)n1-c1ccccc1)Nc1ccc2c(c1)CCC2	3.95%
OC1c2cc(Br)ccc2N=C2CCCCCN21 (stereo not given)	6.41% [at 0.78 µM]
OC1c2cc(I)ccc2N=C2CCCN21 (stereo not given)	0.77% [at 0.39 µM]
Cc1cc(OC(=O)c2c(F)cccc2F)n(Cc2ccccc2)n1	1.92%
OC1c2c(F)cccc2N=C2CCCCN21 (stereo not given)	0.91% [at 0.39 µM]
C=CCN(C(=O)c1ccccc1Cl)c1nc(-c2ccc(OC)cc2)cs1	1.14%
O=C(CSc1nc2cccc(F)c2c(=O)n1-c1ccccc1)Nc1ccc2c(c1)CCC2	2.29% [at 25 µM]
Cc1ccc2nc(SCC(=O)Nc3ccc4c(c3)CCC4)n(-c3ccccc3)c(=O)c2c1	6.42% [at 25 µM]
COc1ccc(Cn2nc(C)cc2OC(=O)c2c(F)ccc(C)c2F)cc1	14%
Cc1cccc2c(=O)n(-c3ccccc3)c(SCC(=O)Nc3ccc4c(c3)CCC4)nc12	2.82% [at 25 µM]
COc1cccc2c(=O)n(-c3ccccc3)c(SCC(=O)Nc3ccc4c(c3)CCC4)nc12	2.38% [at 12.5 µM]
O=C(CSc1nc2ccccc2c(=O)n1-c1ccc(F)cc1)Nc1ccc2c(c1)CCC2	29.6% [at 100 µM]
O=C(CSc1nc2ccccc2c(=O)n1-c1ccc(F)cc1F)Nc1ccc(N2CCOCC2)cc1	1.05% [at 0.39 µM]
COc1ccc(Cn2nc(C)cc2OC(=O)c2ccccc2)cc1	1.5%
OC1c2c(F)cccc2N=C2CCCN21 (stereo not given)	0.91% [at 0.39 µM]
OC1c2cc(Br)ccc2N=C2CCCCN21 (stereo not given)	0.62% [at 3.13 µM]
OC1c2cc(Cl)cc(Cl)c2N=C2CCCN21 (stereo not given)	1.94% [at 0.78 µM]
COc1ccc(Cn2nc(C)cc2OC(=O)c2c(F)cccc2F)cc1	1.63%
O=C(CSc1nc2cccc(I)c2c(=O)n1-c1ccccc1)Nc1ccc2c(c1)CCC2	3.08%
OC1c2c(F)cccc2N=C2CCCCCN21 (stereo not given)	1.99% [at 0.39 µM]
